# Test results from PubChem BioAssay (Tox21).
# “And” between values parts separate entries of the source, which are not always exact repeats. Equal values may be shown once. Inconclusive results are not listed. A call without a number means that no potency is given here. More than one record can exist for a structure, and the calls need not agree. The source made the active and inactive calls. Unless noted, the call rests on the fitted dose curve; in most records, active means well fitted curve in the direction sought with a large enough effect in the repeat runs; inconclusive means weak or mixed curves; inactive means no such curve, though single readings can be large; an effect the other way counts as inactive or inconclusive.
# How the values were obtained:
# [1] = A CellTox Green Cytotoxicity Assay to monitor cytotoxicity in HepG2 cells - 8 hour (AID 1224890); further: nearly all actives have a fitted effect of over 45% in size; further: potency means the concentration at half of the fitted maximal effect
# Outline: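 HepG2 cells were seeded together with the CellTox Green dye at 600 cells/well, left 5 h at 37 C/5% CO2, then given compounds in DMSO. Fluorescence from dye bound to dead-cell DNA was read repeatedly over 40 h of treatment at 37 C.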
# [2] = qHTS assay to identify small molecule antagonists of the estrogen receptor alpha (ER-alpha) signaling pathway using the BG1 cell line in the presence of 0.1 nM 17-beta-estradiol - cell viability counter screen (AID 1259241); further: nearly all actives have a fitted effect of over 40% in size
# Outline: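 Live-cell protease activity (CellTiter-Fluor fluorescence, 30 min) was read in the same wells after VM7Luc4E2 cells had been exposed to compounds with 0.1 nM 17beta-estradiol for 22 hr at 37C.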
# [3] = target: Estrogen receptor (Homo sapiens) (UniProt P03372); test: qHTS assay to identify small molecule antagonists of the estrogen receptor alpha (ER-alpha) signaling pathway using the BG1 cell line in the presence of 0.1 nM 17-beta-estradiol (AID 1259244); further: nearly all actives have a fitted effect of over 50% in size; further: potency means the concentration at half of the fitted maximal effect
# Sequence of Estrogen receptor (Homo sapiens) (P03372 whole entry, looked up): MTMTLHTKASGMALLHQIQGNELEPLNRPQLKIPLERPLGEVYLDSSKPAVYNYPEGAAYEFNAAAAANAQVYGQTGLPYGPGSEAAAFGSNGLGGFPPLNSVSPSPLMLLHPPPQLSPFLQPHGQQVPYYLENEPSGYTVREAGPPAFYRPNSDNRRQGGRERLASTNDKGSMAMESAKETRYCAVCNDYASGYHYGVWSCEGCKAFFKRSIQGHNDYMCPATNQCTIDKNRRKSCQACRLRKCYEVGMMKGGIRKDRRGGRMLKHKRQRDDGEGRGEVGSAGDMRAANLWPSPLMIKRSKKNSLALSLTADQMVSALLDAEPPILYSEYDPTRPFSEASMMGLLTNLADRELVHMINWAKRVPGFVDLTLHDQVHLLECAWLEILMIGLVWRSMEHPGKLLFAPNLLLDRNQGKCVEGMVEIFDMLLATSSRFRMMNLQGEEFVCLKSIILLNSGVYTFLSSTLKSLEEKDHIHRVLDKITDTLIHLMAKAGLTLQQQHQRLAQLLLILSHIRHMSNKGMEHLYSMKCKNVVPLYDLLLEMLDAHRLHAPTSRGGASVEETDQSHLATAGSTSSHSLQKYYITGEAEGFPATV
# Outline: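 VM7Luc4E2 cells (endogenous full-length ER-alpha, stable 4xERE-luciferase) were grown 5 days in phenol red-free medium with charcoal-stripped FBS, then exposed 22 h at 37C to compounds plus 0.1 nM (final) 17beta-estradiol; ONE-Glo luminescence read-out.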
# [4] = qHTS assay to identify small molecule phospholipidosis (PLD) inducers (AID 1259344; active means well fitted curve in the direction sought with a large enough effect; an effect the other way counts as inactive or inconclusive; further: potency means the concentration at half of the fitted maximal effect)
# Outline: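 Quantitative HTS in HepG2: compound plus LipidTOX Red dye for 24 h, paraformaldehyde fixation with Hoechst 33342, widefield high-content imaging; amiodarone as positive and DMSO as negative control.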
# [5] = qHTS assay to identify small molecule HDAC inhibitors - cell viability counter screen (AID 1259365); further: series mostly up to about 92 µM; nearly all actives have a fitted effect of over 50% in size
# Outline: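 HCT-116 (wild type), 1,500 cells/well, overnight 37C/5% CO2; compound in DMSO 2hr; CellTiter-Glo 30min RT; luminescence read.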
# [6] = qHTS assay to identify small molecule antagonists of the sonic hedgehog signaling (Shh) pathway - cell viability counter screen (AID 1259367); further: nearly all actives have a fitted effect of over 55% in size; further: potency means the concentration at half of the fitted maximal effect
# Outline: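 Seed 3T3 Gli1-Luc cells at 2,000 per well; incubate 4 hr; add compound in DMSO, then conditioned medium; incubate at 37C with 5% CO2; add CellTiter-Fluor after 23 hr; read fluorescence 1 hr later.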
# [7] = qHTS assay to identify small molecule HDAC inhibitors (AID 1259364); further: nearly all actives have a fitted effect of over 45% in size; further: potency means the concentration at half of the fitted maximal effect
# Outline: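 Wild-type HCT-116 cells were plated overnight, exposed to compounds for 2 h at 37 °C, then given HDAC-Glo class I/II luminogenic reagent for 30 min at room temperature before luminescence was read.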
# [8] = qHTS assay to identify small molecule agonists of the sonic hedgehog signaling (Shh) pathway - cell viability counter screen (AID 1259366); further: nearly all actives have a fitted effect of over 50% in size; further: potency means the concentration at half of the fitted maximal effect
# Outline: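 CellTiter-Fluor fluorescence read-out, 1 hr at 37C, added after 23hr compound exposure. Cells: 3T3 Gli1-Luc, an NIH/3T3 clone with stably integrated Gli1-Luc reporter, plated 4hr before compound.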
SMILES,Potency [1],Potency [2],Potency [3],Potency [4],outcome [5],Potency [6],Potency [7],Potency [8],PLD induction [4]
C[C@]12CCC(=O)C=C1CC[C@@H]1[C@@H]2C(=O)C[C@@]2(C)[C@H]1CC[C@]2(O)C(=O)CO,inactive,inactive,inactive,inactive,inactive,inactive,,,
CC(C)CC(C)(O)C#CC(C)(O)CC(C)C (stereo not drawn),inactive,inactive,,,inactive,30 µM (active) and inactive,inactive,13.4 µM (active) and inactive,
CN(C)C(=N)N=C(N)N,inactive,inactive,,inactive,inactive,inactive,,inactive,
CC(C)OB(OC(C)C)OC(C)C,inactive,inactive,inactive,,inactive,inactive,inactive,inactive,
COc1ccc(OC)c(C(O)CNC(=O)CN)c1 (stereo not drawn),inactive,inactive,inactive,inactive,inactive,inactive,inactive,inactive,
C#C[C@]1(O)CC[C@H]2[C@@H]3CCc4cc(OC)ccc4[C@H]3CC[C@@]21C,inactive,inactive,inactive,inactive,inactive,inactive,,inactive,
NC=O,inactive,inactive,,,inactive,inactive,inactive,inactive,
CN1C(C(=O)Nc2ccccn2)=C(O)c2ccccc2S1(=O)=O,inactive,inactive,inactive,inactive,inactive,inactive,inactive,inactive,
Nc1ccc(Nc2ccccc2)cc1,inactive,inactive,inactive,,inactive,48.6 µM (active),inactive,61.1 µM (active),
c1ccncc1,inactive,inactive,inactive,,inactive,inactive,inactive,inactive,
Nc1ccccc1N,56.2 µM (active),inactive,inactive and 54.5 µM (active),inactive,inactive,inactive,19.8 µM (active),,
CCCCc1oc2ccccc2c1C(=O)c1cc(I)c(OCCN(CC)CC)c(I)c1,,inactive,inactive,10 µM (active),inactive,inactive,inactive,43.6 µM (active),-0.301% [at 7.66 µM] (inactive)
O=C(COc1ccc(Cl)cc1)N1CCN(Cc2ccc3c(c2)OCO3)CC1,inactive,inactive,48.6 µM (active) and 29.8 µM (active),inactive,inactive,inactive,,inactive,
CCC(C)c1ccccc1O (stereo not drawn),inactive,inactive,,,inactive,inactive,inactive,inactive,
CCC(C)(O)CCCC(C)C (stereo not drawn),inactive,inactive,inactive,,inactive,inactive,inactive,inactive,
